Molecules are shown by their SMILES.

Experimental findings from the supplement of paper PMC9694430 are described below.

LOC_OS06G16330-cb003, sequence (as listed by the source): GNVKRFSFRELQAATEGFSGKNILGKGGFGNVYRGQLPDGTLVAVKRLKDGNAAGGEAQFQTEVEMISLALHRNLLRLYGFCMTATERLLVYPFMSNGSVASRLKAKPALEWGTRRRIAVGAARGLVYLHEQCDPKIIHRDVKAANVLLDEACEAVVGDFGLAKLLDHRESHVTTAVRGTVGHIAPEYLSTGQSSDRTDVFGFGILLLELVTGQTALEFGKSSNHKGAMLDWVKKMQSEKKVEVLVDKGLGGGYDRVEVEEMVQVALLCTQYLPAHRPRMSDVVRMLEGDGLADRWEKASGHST

For one experiment, the system named is LOC_OS05G43570-cb004. As to the kind of experiment: thermal shift delta Tm vs DMSO control; higher = stronger stabilization (binding). The conditions noted are these: 12.5 µM; protein concentration 2 µM. Summed up:
(§1)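 The melting temperature shift given here is a triplicate mean, measured against protein that received only DMSO. Melting temperatures came from Boltzmann fits of differential scanning fluorimetry data on E. coli-expressed, purified rice kinase domain constructs. Each 19.5 μl well contained 2 μM kinase, 100 mM potassium phosphate pH 7.5, 150 mM NaCl, 10% glycerol, 5 × SYPRO Orange and compound in DMSO. Plates were scanned from 25°C to 95°C at 0.05°C/s.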
Turning to `O=C1NC(=O)C(c2ccccc2[N+](=O)[O-])=C1Nc1ccc(O)c(Cl)c1`, the “thermal shift delta Tm” value stood at 0.82 °C.
On the same count and under the same terms, under `CCOc1cc2ncc(C#N)c(Nc3ccc(OCc4ccccn4)c(Cl)c3)c2cc1NC(=O)/C=C/CN(C)C` [Neratinib (HKI-272)] stands 0.35 °C; under `CCCS(=O)(=O)Nc1ccc(F)c(C(=O)c2c[nH]c3ncc(-c4ccc(Cl)cc4)cc23)c1F` [Vemurafenib (PLX4032, RG7204)], 1.69 °C.
Same read-out and setting: as for `Cc1cn(-c2cc(NC(=O)c3ccc(C)c(Nc4nccc(-c5cnccn5)n4)c3)cc(C(F)(F)F)c2)cn1` [Radotinib], the figure is 0.62 °C.
Same read-out and setting: under `OC(c1cc(-c2ccc(Cl)cc2)nc2ccccc12)C1CCCCN1` (stereo unspecified) [Vacquinol-1] stands 0.64 °C; under `Cc1cc(CS(=O)(=O)c2ccccc2)cc(OCc2ccc(CN3CCC[C@@H]3CO)cc2)c1`, 0.08 °C; under `Clc1ccc(Nc2nnc(Cc3ccncc3)c3ccccc23)cc1` [Vatalanib (PTK787) 2HCl], 0.05 °C.
`CN1CCN(c2ccc(Nc3cc(-c4cccc(-n5ccc6cc(C7CC7)cc(F)c6c5=O)c4CO)cn(C)c3=O)nc2)CC1`: the “thermal shift delta Tm” value came to 0.46 °C.
Still for that read-out and setting: under `O=C1NC(=O)[C@@H](c2cn3c4c(cccc24)CCC3)[C@@H]1c1c[nH]c2ccccc12` [Tivantinib (ARQ 197)] stands 0.57 °C; under `COc1cc(-c2cc(-c3ccc(N4CCNCC4)cc3)cnc2C)cc(OC)c1OC`, 0.17 °C; under `Cn1ncc(Cl)c1-c1cc(C(=O)N[C@H](CN)Cc2ccc(F)c(F)c2)oc1Cl`, 1.04 °C.
Same read-out and setting: under `C[C@H](Nc1ncnc2nc[nH]c12)c1cc2cccc(Cl)c2c(=O)n1-c1ccccc1` [Duvelisib (IPI-145, INK1197)] stands 0.49 °C; under `COc1cc2ncnc(Nc3ccc(F)c(Cl)c3)c2cc1OCCCN1CCOCC1` [Gefitinib (ZD1839)], 0.31 °C.
The same measure, in the same setting: as for `C[C@@H](N)c1ccc(C(=O)Nc2ccnc3[nH]ccc23)cc1`, the figure is 0.84 °C.
With `Cc1ccc(C(=O)Nc2cccc(C(F)(F)F)c2)cc1Nc1nc(-c2cccnc2)nc2c1cnn2C`, the “thermal shift delta Tm” value is 1.18 °C.
The same measure, in the same setting: under `O=C1NC(=O)/C(=C/c2ccc3nccc(-c4ccncc4)c3c2)S1` stands 0.36 °C.
Still for that read-out and setting: under `Oc1c2ccccc2c2c3c(cccc13)N=N2` stands 1 °C.
On to `C=CC(=O)Nc1ccc2ncnc(Nc3cccc(Br)c3)c2c1`, for which the “thermal shift delta Tm” value was 0.31 °C.
On the same count and under the same terms, under `COc1cc2nccc(Oc3ccc(NC(=O)NC4CC4)c(Cl)c3)c2cc1C(N)=O` [Lenvatinib (E7080)] stands 0.32 °C.
Still for that read-out and setting: under `CN1CCCN(C(=O)c2cccc(-c3ccc(/C=C4/C(=O)Nc5ccc(Cl)cc54)o3)c2)CC1` stands 0.58 °C.
Still for that read-out and setting: under `CCc1cnn2c(NCc3ccc[n+]([O-])c3)cc(N3CCCC[C@H]3CCO)nc12` stands 0.19 °C; under `O=C(Nc1ccc(OC(F)(F)F)cc1)c1sccc1NCc1ccnc2ccccc12`, 0.67 °C; under `CCOC(=O)c1cnc2ccc(-c3cncc(NS(=O)(=O)c4ccccc4)c3)cn12`, 0.51 °C.
In the case of `CCCNC(=O)Nc1ccc(Oc2ncnc3cc(OC)c(OC)cc23)cc1Cl`, the “thermal shift delta Tm” value was 0.07 °C.
Still for that read-out and setting: under `Cc1cc(Nc2ncnc3ccc(-c4ccc(CNCCS(C)(=O)=O)o4)cc23)ccc1Oc1ccn2ncnc2c1` [HER2-Inhibitor-1] stands 0.41 °C; under `COc1cc2c(Oc3ccc(NC(=O)C4(C(=O)Nc5ccc(F)cc5)CC4)cc3F)ccnc2cc1OCCCN1CCOCC1`, 0.27 °C.
On the same count and under the same terms, under `Cn1cc(-c2ccc3c(c2)CCN3C(=O)Cc2cccc(C(F)(F)F)c2)c2c(N)ncnc21` stands 0.46 °C; under `O=C(c1ccc(Nc2nccc(-c3cc4ccccc4s3)n2)cc1)N1CCC(N2CCCC2)CC1` [IKK-16 (IKK Inhibitor VII)], -0.31 °C.
On the same count and under the same terms, as for `Cc1cc(NC(=O)c2cccc(NC(=O)/C=C/CN(C)C)c2)ccc1Nc1nccc(-c2cccnc2)n1`, the figure is 0.56 °C; as for `CC(C)[C@H](CO)Nc1nc(Nc2cccc(Cl)c2)c2ncn(C(C)C)c2n1` [Purvalanol A], 0.79 °C; as for `C=CC(=O)Nc1cccc(Nc2nc(Nc3ccc(OCCOC)cc3)ncc2F)c1`, 1.03 °C.
Turning to `Cc1c(C(=O)Nc2ccc(Oc3ccnc4[nH]cc(-c5ccccc5)c34)c(F)c2)c(=O)n(-c2ccc(F)cc2)n1C`, the “thermal shift delta Tm” value was determined as 0.25 °C.
Still for that read-out and setting: under `COc1cc(Nc2ncc(F)c(Nc3ccc4c(n3)N(COP(=O)(O)O)C(=O)C(C)(C)O4)n2)cc(OC)c1OC` [Fostamatinib (R788)] stands 0.38 °C; under `CC(C)c1c2cc(-c3ccnc(NC4CCC(NC5CCOCC5)CC4)n3)ccc2nn1C` (stereo unspecified), 0.57 °C.
Still for that read-out and setting: under `Cc1nc2ccc(-n3ncc(C(=O)c4cc5ccccc5[nH]4)c3N)cc2[nH]1` stands 0.2 °C.
Still for that read-out and setting: under `COc1cc2ncnc(Sc3nnc(C)s3)c2cc1OC` stands 0.17 °C; under `CCOc1cn(-c2ccc(F)cc2C)nc1C(=O)Nc1ccc(Oc2ccnc3cc(OC)c(OC)cc23)c(F)c1`, 0.24 °C; under `COc1ccc([C@@H]2OC[C@H]3[C@@H]2CO[C@@H]3c2ccc(O[C@@H]3O[C@H](CO)[C@@H](O)[C@H](O)[C@H]3O)c(OC)c2)cc1OC` [Forsythin], 0.21 °C.

For a further experiment, the system named is LOC_OS06G16330-cb003. The experiment is described as above. Conditions: 12.5 µM; protein concentration 2 µM. Summed up:
as §1
On to `O=C1NC(=O)C(c2ccccc2[N+](=O)[O-])=C1Nc1ccc(O)c(Cl)c1`, for which the “thermal shift delta Tm” value was -0.2 °C.
Still for that read-out and setting: under `CCOc1cc2ncc(C#N)c(Nc3ccc(OCc4ccccn4)c(Cl)c3)c2cc1NC(=O)/C=C/CN(C)C` [Neratinib (HKI-272)] stands 0.45 °C; under `CCCS(=O)(=O)Nc1ccc(F)c(C(=O)c2c[nH]c3ncc(-c4ccc(Cl)cc4)cc23)c1F` [Vemurafenib (PLX4032, RG7204)], 8.05 °C; under `Cc1cn(-c2cc(NC(=O)c3ccc(C)c(Nc4nccc(-c5cnccn5)n4)c3)cc(C(F)(F)F)c2)cn1` [Radotinib], -0.09 °C.
The same measure, in the same setting: under `OC(c1cc(-c2ccc(Cl)cc2)nc2ccccc12)C1CCCCN1` (stereo unspecified) [Vacquinol-1] stands 0.55 °C; under `Cc1cc(CS(=O)(=O)c2ccccc2)cc(OCc2ccc(CN3CCC[C@@H]3CO)cc2)c1`, -0.51 °C; under `Clc1ccc(Nc2nnc(Cc3ccncc3)c3ccccc23)cc1` [Vatalanib (PTK787) 2HCl], 0.09 °C.
Same read-out and setting: as for `CN1CCN(c2ccc(Nc3cc(-c4cccc(-n5ccc6cc(C7CC7)cc(F)c6c5=O)c4CO)cn(C)c3=O)nc2)CC1`, the figure is 0.74 °C; as for `O=C1NC(=O)[C@@H](c2cn3c4c(cccc24)CCC3)[C@@H]1c1c[nH]c2ccccc12` [Tivantinib (ARQ 197)], 0.29 °C; as for `COc1cc(-c2cc(-c3ccc(N4CCNCC4)cc3)cnc2C)cc(OC)c1OC`, 2.03 °C.
For `Cn1ncc(Cl)c1-c1cc(C(=O)N[C@H](CN)Cc2ccc(F)c(F)c2)oc1Cl`, the “thermal shift delta Tm” value was 1.15 °C.
Same read-out and setting: under `C[C@H](Nc1ncnc2nc[nH]c12)c1cc2cccc(Cl)c2c(=O)n1-c1ccccc1` [Duvelisib (IPI-145, INK1197)] stands 0.28 °C; under `COc1cc2ncnc(Nc3ccc(F)c(Cl)c3)c2cc1OCCCN1CCOCC1` [Gefitinib (ZD1839)], 2.35 °C.
Same read-out and setting: under `C[C@@H](N)c1ccc(C(=O)Nc2ccnc3[nH]ccc23)cc1` stands 2.93 °C.
Still for that read-out and setting: under `Cc1ccc(C(=O)Nc2cccc(C(F)(F)F)c2)cc1Nc1nc(-c2cccnc2)nc2c1cnn2C` stands 1.09 °C.
Take `O=C1NC(=O)/C(=C/c2ccc3nccc(-c4ccncc4)c3c2)S1`: the “thermal shift delta Tm” value is 3.51 °C.
The same measure, in the same setting: as for `Oc1c2ccccc2c2c3c(cccc13)N=N2`, the figure is 5.84 °C.
Same read-out and setting: as for `C=CC(=O)Nc1ccc2ncnc(Nc3cccc(Br)c3)c2c1`, the figure is -0.95 °C; as for `COc1cc2nccc(Oc3ccc(NC(=O)NC4CC4)c(Cl)c3)c2cc1C(N)=O` [Lenvatinib (E7080)], 1.75 °C.
Same read-out and setting: as for `CN1CCCN(C(=O)c2cccc(-c3ccc(/C=C4/C(=O)Nc5ccc(Cl)cc54)o3)c2)CC1`, the figure is 1.36 °C; as for `CCc1cnn2c(NCc3ccc[n+]([O-])c3)cc(N3CCCC[C@H]3CCO)nc12`, -0.11 °C.
Turning to `O=C(Nc1ccc(OC(F)(F)F)cc1)c1sccc1NCc1ccnc2ccccc12`, the “thermal shift delta Tm” value amounted to 0.61 °C.
Regarding `CCOC(=O)c1cnc2ccc(-c3cncc(NS(=O)(=O)c4ccccc4)c3)cn12`, the “thermal shift delta Tm” value came out at 2.32 °C.
As to `CCCNC(=O)Nc1ccc(Oc2ncnc3cc(OC)c(OC)cc23)cc1Cl`, the “thermal shift delta Tm” value is 1.43 °C.
As for `Cc1cc(Nc2ncnc3ccc(-c4ccc(CNCCS(C)(=O)=O)o4)cc23)ccc1Oc1ccn2ncnc2c1` [HER2-Inhibitor-1], the “thermal shift delta Tm” value came to 3.81 °C.
Still for that read-out and setting: as for `COc1cc2c(Oc3ccc(NC(=O)C4(C(=O)Nc5ccc(F)cc5)CC4)cc3F)ccnc2cc1OCCCN1CCOCC1`, the figure is 9.02 °C; as for `Cn1cc(-c2ccc3c(c2)CCN3C(=O)Cc2cccc(C(F)(F)F)c2)c2c(N)ncnc21`, 2.76 °C.
On to `O=C(c1ccc(Nc2nccc(-c3cc4ccccc4s3)n2)cc1)N1CCC(N2CCCC2)CC1` [IKK-16 (IKK Inhibitor VII)], for which the “thermal shift delta Tm” value was found to be 9.02 °C.
Same read-out and setting: as for `Cc1cc(NC(=O)c2cccc(NC(=O)/C=C/CN(C)C)c2)ccc1Nc1nccc(-c2cccnc2)n1`, the figure is 2.18 °C.
Still for that read-out and setting: under `CC(C)[C@H](CO)Nc1nc(Nc2cccc(Cl)c2)c2ncn(C(C)C)c2n1` [Purvalanol A] stands 2.99 °C; under `C=CC(=O)Nc1cccc(Nc2nc(Nc3ccc(OCCOC)cc3)ncc2F)c1`, 7.95 °C; under `Cc1c(C(=O)Nc2ccc(Oc3ccnc4[nH]cc(-c5ccccc5)c34)c(F)c2)c(=O)n(-c2ccc(F)cc2)n1C`, 6.4 °C.
Still for that read-out and setting: as for `COc1cc(Nc2ncc(F)c(Nc3ccc4c(n3)N(COP(=O)(O)O)C(=O)C(C)(C)O4)n2)cc(OC)c1OC` [Fostamatinib (R788)], the figure is 12.2 °C.
With `CC(C)c1c2cc(-c3ccnc(NC4CCC(NC5CCOCC5)CC4)n3)ccc2nn1C` (stereo unspecified), the “thermal shift delta Tm” value turned out to be 3.01 °C.
Same read-out and setting: as for `Cc1nc2ccc(-n3ncc(C(=O)c4cc5ccccc5[nH]4)c3N)cc2[nH]1`, the figure is 0.87 °C; as for `COc1cc2ncnc(Sc3nnc(C)s3)c2cc1OC`, 2.49 °C; as for `CCOc1cn(-c2ccc(F)cc2C)nc1C(=O)Nc1ccc(Oc2ccnc3cc(OC)c(OC)cc23)c(F)c1`, 3.99 °C.
The same measure, in the same setting: under `COc1ccc([C@@H]2OC[C@H]3[C@@H]2CO[C@@H]3c2ccc(O[C@@H]3O[C@H](CO)[C@@H](O)[C@H](O)[C@H]3O)c(OC)c2)cc1OC` [Forsythin] stands -0.18 °C.
